Of roughly 7,900 targets only a part is listed; those with a hit were picked by preference. About 0.6% of all pairs of compound and target were hits.
Tests used:
Assay in all cases: log2 fold change, soluble protein after heating vs DMSO (PISA); higher = thermal stabilisation; K562 cells, 10 uM, 30 min; active = over 0.2 and 3.5 SD of the protein, either way, in both replicates (recomputed)
erlotinib = compound: C#Cc1cccc(Nc2ncnc3cc(OCCOC)c(OCCOC)cc23)c1 [erlotinib]
Summary of the method: (§1)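 Aliquots of K562 cells (2×10^6 cells/mL) treated with 10 μM compound for 30 min were heated for 3 min over 48°C-58°C. After pooling and extraction in PBS with 0.5% NP-40 at 4°C, soluble protein from a 21,000xg, 90 min spin was quantified by TMTpro 16plex LC-MS/MS with channel sums equalised. Thermal stability is expressed against control samples, from duplicates, as a log2 fold change.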

[1] = compound: C/C(=N\NC(=O)C1=CC(=CC=C1)S(=O)(=O)N2CCOCC2)/C3=C(C=CC(=C3)Cl)O
Summary of the method: as §1

[2] = compound: C1=CC(=C(C=C1Cl)C2=NC3=NC=CN=C3C(=N2)NC4=CC=NC=C4)F
Summary of the method: as §1

[3] = compound: C1=CC(=CC=C1C2=NC3=C(N2)C=C(C=C3)C(=O)N)OC4=CC=C(C=C4)Cl
Summary of the method: as §1

[4] = compound: C1=CC2=C(C=CC(=C2)/C=C\3/C(=O)NC(=NCC4=CC=CS4)S3)N=C1
Summary of the method: as §1

[5] = compound: C1=CC2=NC=CN=C2C=C1/C=C/3\C(=O)NC(=O)S3
Summary of the method: as §1

[6] = compound: C1=CC=C(C=C1)C2=NC(=C(N2)C3=CC=NC=C3)C4=CC(=C(C=C4)Cl)O
Summary of the method: as §1

[7] = compound: C1=CC=C2C(=C1)C3=NNC4=CC=CC(=C43)C2=O
Summary of the method: as §1

[8] = compound: C1CCN(C1)C(=O)NC2=CC=CC(=C2)NC3=NC=C(C(=N3)NCCC4=CN=CN4)Br
Summary of the method: as §1

[9] = compound: C1CN(CCC1(CC2=CC=C(C=C2)Cl)N)C3=NC=NC4=C3C=CN4
Summary of the method: as §1

Measured: log2 fold change

EIF4E isoform 2 (UniProt P06730)
inactive: erlotinib 0.084 | [1] -0.035 | [2] 0.056 | [3] -0.073 | [4] 0.01 | [5] 0.168 | [6] 0.074 | [7] 0.152 | [8] 0.181 | [9] 0.146

FAF2 (UniProt Q96CS3)
inactive: erlotinib 0.009 | [1] 0.078 | [2] -0.003 | [3] 0.02 | [4] 0.049 | [5] 0.03 | [6] 0.15 | [7] 0.009 | [8] 0.035 | [9] 0.004

DCTN1 isoform 4 (UniProt Q14203)
inactive: erlotinib 0.04 | [1] 0.031 | [2] -0.053 | [3] -0.033 | [4] 0.037 | [5] -0.009 | [6] -0.023 | [7] 0.05 | [8] 0.046 | [9] -0.072

FAM207A (UniProt Q9NSI2)
inactive: erlotinib -0.082 | [1] -0.092 | [2] -0.039 | [3] -0.032 | [4] -0.204 | [5] -0.018 | [6] -0.027 | [7] 0.006 | [8] -0.159 | [9] -0.054

CUX1 isoform 2 (UniProt Q13948)
Sequence of UniProt Q13948 (Q13948 whole entry, looked up): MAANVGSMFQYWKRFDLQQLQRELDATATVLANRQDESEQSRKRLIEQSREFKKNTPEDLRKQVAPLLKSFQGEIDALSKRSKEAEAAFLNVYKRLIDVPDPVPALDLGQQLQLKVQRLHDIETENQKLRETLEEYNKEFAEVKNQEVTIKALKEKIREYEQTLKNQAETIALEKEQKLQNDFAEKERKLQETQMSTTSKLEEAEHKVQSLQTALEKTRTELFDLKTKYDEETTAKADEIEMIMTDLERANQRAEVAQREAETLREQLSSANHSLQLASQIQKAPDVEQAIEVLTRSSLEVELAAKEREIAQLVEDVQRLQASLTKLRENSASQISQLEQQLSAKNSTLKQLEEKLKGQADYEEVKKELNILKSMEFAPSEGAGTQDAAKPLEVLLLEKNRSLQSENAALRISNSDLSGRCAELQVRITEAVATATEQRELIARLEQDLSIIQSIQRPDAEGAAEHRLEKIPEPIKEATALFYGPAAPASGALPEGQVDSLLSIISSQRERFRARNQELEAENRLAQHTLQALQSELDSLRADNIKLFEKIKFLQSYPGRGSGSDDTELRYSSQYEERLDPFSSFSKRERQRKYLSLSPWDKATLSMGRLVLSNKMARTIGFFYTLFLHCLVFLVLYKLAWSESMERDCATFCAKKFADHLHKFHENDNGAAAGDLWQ
inactive: erlotinib -0.025 | [1] 0.017 | [2] 0.012 | [3] 0.036 | [4] 0.014 | [5] -0.031 | [6] -0.043 | [7] 0.009 | [8] -0.009 | [9] -0.031

DNM2 (UniProt P50570)
inactive: erlotinib 0.042 | [1] 0.065 | [2] 0.01 | [3] -0.025 | [4] 0.046 | [5] -0.001 | [6] 0.019 | [7] 0.033 | [8] 0.015 | [9] -0.003

DDB1 (UniProt Q16531)
inactive: erlotinib -0.03 | [1] 0.006 | [2] 0.009 | [3] 0.022 | [4] 0.003 | [5] 0.014 | [6] -0.019 | [7] -0.032 | [8] 0.018 | [9] 0.04

DBN1 isoform 3 (UniProt Q16643)
inactive: erlotinib -0.095 | [1] -0.047 | [2] -0.028 | [3] 0.039 | [4] -0.074 | [5] 0.02 | [6] 0.021 | [7] -0.029 | [8] 0.089 | [9] 0.041

CUEDC2 (UniProt Q9H467)
inactive: erlotinib 0.016 | [1] -0.023 | [2] 0.047 | [3] 0.023 | [4] -0.021 | [5] 0.117 | [6] -0.074 | [7] 0.008 | [8] -0.071 | [9] -0.006

ECPAS (UniProt Q5VYK3)
Sequence of UniProt Q5VYK3 (Q5VYK3 whole entry, looked up): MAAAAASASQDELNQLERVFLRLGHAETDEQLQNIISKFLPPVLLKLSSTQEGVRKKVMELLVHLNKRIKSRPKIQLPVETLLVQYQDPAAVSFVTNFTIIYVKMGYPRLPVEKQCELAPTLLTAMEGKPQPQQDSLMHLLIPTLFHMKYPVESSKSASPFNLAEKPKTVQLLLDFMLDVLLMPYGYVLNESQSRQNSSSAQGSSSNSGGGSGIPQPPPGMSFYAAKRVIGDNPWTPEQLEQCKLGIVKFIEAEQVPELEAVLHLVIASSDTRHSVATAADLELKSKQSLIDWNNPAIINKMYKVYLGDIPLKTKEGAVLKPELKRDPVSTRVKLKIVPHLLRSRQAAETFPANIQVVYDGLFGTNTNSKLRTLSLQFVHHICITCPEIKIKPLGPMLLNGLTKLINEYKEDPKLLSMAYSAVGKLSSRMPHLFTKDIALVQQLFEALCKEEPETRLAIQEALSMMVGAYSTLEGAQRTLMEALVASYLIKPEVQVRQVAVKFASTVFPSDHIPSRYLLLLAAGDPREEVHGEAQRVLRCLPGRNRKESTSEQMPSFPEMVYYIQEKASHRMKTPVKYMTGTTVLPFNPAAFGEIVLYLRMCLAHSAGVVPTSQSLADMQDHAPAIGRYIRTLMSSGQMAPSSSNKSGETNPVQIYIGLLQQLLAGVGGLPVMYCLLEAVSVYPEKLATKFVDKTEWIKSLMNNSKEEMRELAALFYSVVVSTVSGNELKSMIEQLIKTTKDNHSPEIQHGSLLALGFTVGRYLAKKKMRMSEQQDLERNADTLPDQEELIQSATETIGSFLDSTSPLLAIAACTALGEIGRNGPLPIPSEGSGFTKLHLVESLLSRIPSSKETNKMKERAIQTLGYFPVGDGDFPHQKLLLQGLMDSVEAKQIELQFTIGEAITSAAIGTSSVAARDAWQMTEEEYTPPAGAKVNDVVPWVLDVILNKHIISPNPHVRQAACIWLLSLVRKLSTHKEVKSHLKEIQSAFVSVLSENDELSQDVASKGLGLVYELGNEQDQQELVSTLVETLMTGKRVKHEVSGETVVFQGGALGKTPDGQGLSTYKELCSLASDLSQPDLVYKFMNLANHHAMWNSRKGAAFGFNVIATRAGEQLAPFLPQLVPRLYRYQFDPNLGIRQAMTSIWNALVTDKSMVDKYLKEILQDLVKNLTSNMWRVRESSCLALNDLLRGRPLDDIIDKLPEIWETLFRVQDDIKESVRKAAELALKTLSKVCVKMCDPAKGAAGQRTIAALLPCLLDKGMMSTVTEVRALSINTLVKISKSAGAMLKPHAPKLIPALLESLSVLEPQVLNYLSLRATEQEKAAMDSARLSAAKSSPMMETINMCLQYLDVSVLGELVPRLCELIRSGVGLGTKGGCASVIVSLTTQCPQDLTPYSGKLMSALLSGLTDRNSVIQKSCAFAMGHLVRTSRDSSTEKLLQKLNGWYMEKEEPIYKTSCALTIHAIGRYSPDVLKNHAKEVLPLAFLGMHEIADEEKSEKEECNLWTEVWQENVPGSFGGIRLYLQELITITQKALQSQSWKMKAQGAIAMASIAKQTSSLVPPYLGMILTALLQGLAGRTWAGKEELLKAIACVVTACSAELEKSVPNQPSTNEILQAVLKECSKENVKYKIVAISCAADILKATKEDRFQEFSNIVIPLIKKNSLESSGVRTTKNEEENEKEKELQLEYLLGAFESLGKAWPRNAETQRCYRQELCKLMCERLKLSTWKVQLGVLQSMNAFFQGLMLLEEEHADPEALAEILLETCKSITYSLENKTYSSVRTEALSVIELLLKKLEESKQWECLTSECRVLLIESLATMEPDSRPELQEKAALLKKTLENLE
inactive: erlotinib 0.058 | [1] 0.087 | [2] 0.001 | [3] -0.06 | [4] 0.042 | [5] 0.009 | [6] 0.048 | [7] -0.01 | [8] -0.028 | [9] -0.018

ESYT1 isoform 2 (UniProt Q9BSJ8)
inactive: erlotinib 0.039 | [1] 0.081 | [2] -0.016 | [3] -0.05 | [4] 0.035 | [5] -0.069 | [6] -0.042 | [7] 0.043 | [8] -0.11 | [9] -0.092

DUS2 (UniProt Q9NX74)
inactive: erlotinib -0.002 | [1] -0.022 | [2] 0.043 | [3] 0.088 | [4] 0.166 | [5] -0.011 | [6] -0.009 | [7] -0.123 | [8] -0.028 | [9] 0.021

EIF3J (UniProt O75822)
Sequence of UniProt O75822 (O75822 whole entry, looked up): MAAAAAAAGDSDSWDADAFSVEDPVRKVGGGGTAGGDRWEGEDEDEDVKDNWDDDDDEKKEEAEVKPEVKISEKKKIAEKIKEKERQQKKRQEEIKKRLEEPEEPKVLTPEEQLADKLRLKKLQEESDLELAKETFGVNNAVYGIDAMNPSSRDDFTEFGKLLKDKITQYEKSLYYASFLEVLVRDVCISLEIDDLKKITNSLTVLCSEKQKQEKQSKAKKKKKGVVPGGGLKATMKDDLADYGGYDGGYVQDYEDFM
inactive: erlotinib 0.056 | [1] -0.004 | [2] 0.068 | [3] -0.033 | [4] 0.012 | [5] 0.048 | [6] 0.101 | [7] 0.021 | [8] 0.009 | [9] -0.01

EEF1D isoform 2 (UniProt P29692)
inactive: erlotinib 0 | [1] 0.031 | [2] 0.016 | [3] -0.028 | [4] 0.025 | [5] 0.02 | [6] -0.03 | [7] 0.021 | [8] 0.048 | [9] -0.055

DCAF10 (UniProt Q5QP82)
inactive: erlotinib 0.01 | [1] 0.014 | [2] 0.021 | [3] 0.029 | [4] -0.038 | [5] 0.064 | [6] -0.077 | [7] -0.013 | [8] 0.029 | [9] 0.006

FAM160B1 (UniProt Q5W0V3)
inactive: erlotinib 0.034 | [1] 0.085 | [2] 0.012 | [3] -0.007 | [4] 0.019 | [5] 0.037 | [6] -0.005 | [7] 0 | [8] -0.035 | [9] -0.021

FAM117A (UniProt Q9C073)
inactive: erlotinib 0.127 | [1] 0.054 | [2] -0.056 | [3] 0.053 | [5] -0.101 | [6] -0.041 | [7] -0.129 | [8] -0.143 | [9] -0.121
active: [4] -0.279

DIAPH1 (UniProt O60610)
inactive: erlotinib 0.072 | [1] 0.058 | [2] -0.109 | [3] -0.037 | [4] 0.031 | [5] 0.04 | [6] 0.067 | [7] 0.006 | [8] -0.072 | [9] -0.235

DNAJC1 (UniProt Q96KC8)
Sequence of UniProt Q96KC8 (Q96KC8 whole entry, looked up): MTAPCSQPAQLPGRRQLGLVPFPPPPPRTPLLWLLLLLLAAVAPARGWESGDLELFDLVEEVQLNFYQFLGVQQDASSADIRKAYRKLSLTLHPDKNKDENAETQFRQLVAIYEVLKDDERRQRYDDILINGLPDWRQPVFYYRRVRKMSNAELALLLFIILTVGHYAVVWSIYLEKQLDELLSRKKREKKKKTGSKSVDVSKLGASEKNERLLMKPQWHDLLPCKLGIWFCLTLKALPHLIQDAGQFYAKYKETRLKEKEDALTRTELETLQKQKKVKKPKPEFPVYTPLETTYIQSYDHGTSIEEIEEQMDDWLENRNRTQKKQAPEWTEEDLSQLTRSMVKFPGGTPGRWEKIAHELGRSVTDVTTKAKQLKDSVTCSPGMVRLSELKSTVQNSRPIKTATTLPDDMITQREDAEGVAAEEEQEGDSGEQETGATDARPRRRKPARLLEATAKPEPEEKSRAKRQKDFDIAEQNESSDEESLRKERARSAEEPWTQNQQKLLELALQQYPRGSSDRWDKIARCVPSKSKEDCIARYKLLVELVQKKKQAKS
inactive: erlotinib 0.001 | [1] 0.096 | [2] 0.059 | [3] 0.014 | [4] 0.082 | [5] 0.004 | [6] -0.021 | [7] -0.022 | [8] -0.001 | [9] 0.027

CTSL (UniProt P07711)
inactive: erlotinib -0.005 | [1] -0.173 | [2] -0.036 | [3] -0.022 | [4] -0.203 | [5] 0.019 | [6] -0.002 | [7] -0.041 | [8] -0.023 | [9] 0.005

FAM177A1 isoform 2 (UniProt Q8N128)
Sequence of UniProt Q8N128 (Q8N128 whole entry, looked up): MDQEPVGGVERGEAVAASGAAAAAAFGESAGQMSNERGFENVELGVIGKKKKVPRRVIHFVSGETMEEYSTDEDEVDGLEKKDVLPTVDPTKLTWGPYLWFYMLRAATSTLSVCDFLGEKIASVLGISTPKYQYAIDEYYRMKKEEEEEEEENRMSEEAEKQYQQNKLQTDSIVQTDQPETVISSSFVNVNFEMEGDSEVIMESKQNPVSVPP
inactive: erlotinib 0.048 | [1] 0.042 | [2] 0.038 | [3] 0.023 | [4] 0.036 | [5] 0.02 | [6] 0.024 | [7] -0.037 | [8] 0.109 | [9] 0.044

EGR1 (UniProt P18146)
inactive: erlotinib -0.105 | [1] 0.001 | [2] 0.071 | [3] 0.176 | [4] 0.208 | [5] 0.088 | [6] -0.28 | [7] -0.474 | [8] 0.118 | [9] -0.121

EBNA1BP2 (UniProt Q99848)
inactive: erlotinib -0.041 | [1] -0.149 | [2] -0.466 | [3] 0.034 | [4] 0.042 | [5] 0.052 | [6] -0.047 | [7] -0.134 | [8] 0.048 | [9] -0.414

EDC3 (UniProt Q96F86)
active: [9] -0.376
inactive: erlotinib -0.023 | [1] 0.156 | [2] 0.009 | [3] 0.043 | [4] -0.007 | [5] -0.227 | [6] -0.024 | [7] -0.057 | [8] -0.195

FADS3 (UniProt Q9Y5Q0)
inactive: erlotinib 0.03 | [1] -0.005 | [2] 0.104 | [3] 0.017 | [4] 0.064 | [5] 0.058 | [6] 0.04 | [7] 0.001 | [8] -0.055 | [9] 0.05

EFCAB14 (UniProt O75071)
Sequence of UniProt O75071 (O75071 whole entry, looked up): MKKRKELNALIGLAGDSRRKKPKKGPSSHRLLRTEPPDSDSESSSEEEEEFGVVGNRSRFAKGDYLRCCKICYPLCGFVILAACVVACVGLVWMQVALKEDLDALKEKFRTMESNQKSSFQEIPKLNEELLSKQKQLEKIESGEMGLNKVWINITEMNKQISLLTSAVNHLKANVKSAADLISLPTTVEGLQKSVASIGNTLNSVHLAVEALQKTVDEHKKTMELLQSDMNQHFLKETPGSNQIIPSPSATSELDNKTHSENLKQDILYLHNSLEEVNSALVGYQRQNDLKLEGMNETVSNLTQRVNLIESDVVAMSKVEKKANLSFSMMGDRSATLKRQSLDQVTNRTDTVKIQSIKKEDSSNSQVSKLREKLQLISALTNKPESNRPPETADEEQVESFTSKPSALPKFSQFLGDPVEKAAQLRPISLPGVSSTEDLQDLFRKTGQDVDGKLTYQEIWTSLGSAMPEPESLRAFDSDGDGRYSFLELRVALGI
inactive: erlotinib 0.051 | [1] -0.053 | [2] 0.013 | [3] 0.024 | [4] -0.049 | [5] 0.033 | [6] 0.159 | [7] -0.119 | [8] 0.044 | [9] -0.032

EXOC6 (UniProt Q8TAG9)
Sequence of UniProt Q8TAG9 (Q8TAG9 whole entry, looked up): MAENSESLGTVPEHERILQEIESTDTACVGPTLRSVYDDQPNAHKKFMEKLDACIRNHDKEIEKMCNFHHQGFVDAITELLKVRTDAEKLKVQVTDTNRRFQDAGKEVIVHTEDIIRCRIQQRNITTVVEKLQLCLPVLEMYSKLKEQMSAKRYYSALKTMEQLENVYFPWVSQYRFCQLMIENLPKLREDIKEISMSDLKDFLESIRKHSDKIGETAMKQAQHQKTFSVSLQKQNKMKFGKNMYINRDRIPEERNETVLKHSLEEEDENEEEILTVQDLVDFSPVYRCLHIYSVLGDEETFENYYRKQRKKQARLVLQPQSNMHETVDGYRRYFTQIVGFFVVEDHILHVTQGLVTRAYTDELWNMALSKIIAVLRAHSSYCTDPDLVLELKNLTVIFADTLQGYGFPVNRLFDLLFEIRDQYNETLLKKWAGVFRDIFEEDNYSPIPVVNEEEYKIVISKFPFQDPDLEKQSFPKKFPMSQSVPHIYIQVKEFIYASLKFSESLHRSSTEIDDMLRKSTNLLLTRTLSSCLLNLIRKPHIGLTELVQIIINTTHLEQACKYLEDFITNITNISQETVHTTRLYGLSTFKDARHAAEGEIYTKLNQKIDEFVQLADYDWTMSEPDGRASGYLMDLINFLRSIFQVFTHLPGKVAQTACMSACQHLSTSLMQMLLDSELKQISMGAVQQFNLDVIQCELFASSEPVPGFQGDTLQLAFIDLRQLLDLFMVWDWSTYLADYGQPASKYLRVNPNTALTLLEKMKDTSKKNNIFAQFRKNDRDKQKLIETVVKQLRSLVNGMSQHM
inactive: erlotinib 0.073 | [1] 0.127 | [2] 0.006 | [3] -0.025 | [4] 0.096 | [5] 0.076 | [6] 0.069 | [7] 0.003 | [8] -0.045 | [9] -0.042

DHPS (UniProt P49366)
inactive: erlotinib 0 | [1] -0.01 | [2] 0.088 | [3] -0.002 | [4] -0.034 | [5] 0.033 | [6] 0.024 | [7] -0.004 | [8] -0.007 | [9] 0.021

FAM122A (UniProt Q96E09)
inactive: erlotinib 0.095 | [1] 0.073 | [2] 0.053 | [3] -0.025 | [4] -0.068 | [5] 0.051 | [6] -0.019 | [7] 0.03 | [8] 0.031 | [9] -0.075

EIF4A1 (UniProt P60842)
inactive: erlotinib 0.036 | [1] 0.049 | [2] 0.047 | [3] -0.023 | [4] 0.016 | [5] -0.021 | [6] 0.007 | [7] 0.035 | [8] -0.039 | [9] 0.054
